Measured values as given in ChEMBL document CHEMBL4513216, “Probing the Open Global Health Chemical Diversity Library for Multistage-Active Starting Points for Next-Generation Antimalarials” (ACS Infect Dis, 2020).
The whole screen tested about 69,000 compounds, of which about 8,600 (12%) showed an effect of 50% or more. Only a selection was taken, and strong results are over-represented in it overall.

test system: Plasmodium berghei; test: Screen against P. berghei liver stage (PbLuc), transformed with Luciferase, at 10uM; assay type: functional, HepG2; settings: tested at 10 uM

Row | Compound | INHIBITION [%]
1 | COC(=O)c1ccc(NC(=O)CCc2ccncc2)c(C)c1 | 50.1
2 | COc1cccc(CNCc2cccnc2)c1 | 13.7
3 | CC(=O)N1CCc2ccc(NC(=O)c3cn(C)nn3)cc2C1 | 24.2
4 | Cc1oncc1C(=O)NCc1cc(=O)n2c(n1)CN(C(C)C)CCC2 | 35.4
5 | COC(=O)c1ccc(N2CCN(C(=O)c3cnn(C)c3)C(C)C2)cc1 (stereo not drawn) | 63.6
6 | O=C(C[C@@H]1COC[C@H]2CN(C(=O)c3cccnc3)C[C@@H]12)N1CCOCC1 | -81.1
7 | CCC(Nc1nccc(C2CCCC2)n1)c1ccccn1 (stereo not drawn) | 22.5
8 | CCOCC1CN(C)Cc2cnn(CC3CCCC3)c21 (stereo not drawn) | 36.8
9 | CN1CCCc2cc(NC(=O)N3CCOC(C(N)=O)C3)ccc21 (stereo not drawn) | 68.5
10 | CC(C)c1ccc(NS(=O)(=O)C=c2[nH]c(=O)n3cccc3c2=O)cc1 | -26.1
11 | Cc1cccc(C)c1Nc1noc2c1CN(C(=O)c1ccn(C)n1)CC2 | 30.35
12 | CC(C)COC1CC2(CCN(Cc3nccn3C)CC2)C1 | 31.6
13 | CC(=O)N1CCc2cc(C(=O)O)c(-c3ccsc3)nc2CC1 | 11.3
14 | Cc1noc(OCCOc2cccc(C#N)c2)n1 | 10.7
15 | O=C(NCC(O)c1cccc(F)c1)c1cccnc1O (stereo not drawn) | 50.1
16 | Cc1ccc(C(=O)N2CCOC(c3nc(-c4ncccn4)no3)C2)cc1 (stereo not drawn) | 11.1
17 | CCCN1C[C@H](NC(=O)c2cccs2)[C@@H](c2ccc(OC)cc2)C1 | 31.6
18 | CN(CC(C)(C)C)S(=O)(=O)c1ccc(C(F)(F)F)nc1 | 33.7
19 | CN(C)C(=O)c1cc2c(s1)CCN(C(=O)CCCN1CCCCC1)C2 | 71.5
20 | COc1ccc(C(C)NCc2cccs2)cc1Cn1cccn1 (stereo not drawn) | 10.6
21 | Fc1ccc(C2(CNC3=NCCN3)CCCC2)cc1 | 27.6
22 | CCc1cnc(N2C[C@@H]3C[C@H](C(=O)N(C)C)[C@H](C2)O3)nc1 | -46.9

Row | Compound | INHIBITION [%]
23 | Cn1cc(C2=NOC(C(=O)NC3(c4ccccc4)CCCC3)C2)cn1 (stereo not drawn) | -6.975
24 | CC(=O)N1CCC2(CCCN(S(=O)(=O)c3ccccc3)C2)C1 (stereo not drawn) | -60.3
25 | COc1ccc2[nH]cc(-c3ccnc(N4CCC(C)CC4)n3)c2c1 | 36.7
26 | Cc1nc(CC(=O)N2CCCCC2Cn2cccn2)cs1 (stereo not drawn) | 7.08
27 | COc1cccc(CNCc2nc3ccccc3c(=O)[nH]2)c1 | 16.5
28 | CCc1nnc2ccc(N3CCN(S(=O)(=O)c4ccc(C)s4)CC3)nn12 | 10.1
29 | O=C(NCc1ccco1)N(CCCO)C1CCCc2ccccc21 (stereo not drawn) | 11.9
30 | Cn1nccc1-c1nnn2c1COCC(CNC1CCOCC1)C2 (stereo not drawn) | 45.7
31 | COc1cccc(Cn2c(=O)n(C)c(=O)c3sccc32)c1 | 50.5
32 | CCOCCNC(=O)c1cccc(Cn2nc(C)cc2C)c1 | -89.3
33 | CCc1nc2n(n1)CC(NCc1noc(-c3ccc(C)cc3)n1)CC2 (stereo not drawn) | 31.9
34 | Cc1nc(NCC2CC2)nc2c1COCC21CCN(C)C1 (stereo not drawn) | 31.3
35 | CCCS(=O)(=O)NC1CCN(c2cccc(F)c2C#N)CC1 | 25.4
36 | CCOc1ccc(N2CCCN=C2NC(=O)c2cccc(C)c2)cc1 | 54
37 | CC(c1ccco1)N(C)Cc1nc2c(cnn2C)c(=O)[nH]1 (stereo not drawn) | 66.8
38 | CCOCC1CN(C(=O)c2ccoc2)Cc2cnn(C)c21 (stereo not drawn) | 15.6
39 | CN(C)C(=O)c1cccc(Nc2cnn(C)c2)c1 | 33.5
40 | CCOCC1CN(C2CCCC2)Cc2cnn(CC3CCOCC3)c21 (stereo not drawn) | 58.8
41 | CC(C)(C(=O)N1CCC(C(N)=O)C1)c1ccccc1F (stereo not drawn) | 52.9
42 | Cc1nc(CN2CCCC(CCc3ccccc3F)C2)c[nH]1 (stereo not drawn) | 57.6
43 | N#CC1Sc2nnc(-c3ccccc3Br)n2N=C1N (stereo not drawn) | 16.2
44 | CN(C)c1nccnc1C1CCN(C2CCCCC2O)CC1 (stereo not drawn) | 17.4

Row | Compound | INHIBITION [%]
45 | CO[C@H]1CN(S(=O)(=O)c2ccc(F)cc2)C[C@@]12CCCO2 | -23.4
46 | CCOc1cc(F)ccc1NC(=O)NCC(c1cnn(C)c1)N(C)C (stereo not drawn) | 44.9
47 | O=c1cc2c(nn1CN1CCN(c3ccc(F)cc3)CC1)CCC2 | -6.53
48 | CC(C)[C@@H]1CN(S(=O)(=O)Cc2ccccc2)C[C@H]1NS(=O)(=O)N(C)C | 32.7
49 | COc1cc(C(=O)N2CCCC(n3cncn3)C2)ccc1C (stereo not drawn) | -16
50 | CC(=O)N1CCC2(CC1)CCN(S(=O)(=O)c1ccccc1)C2 | -18.4
51 | COCCN1CCC2(CC1)CC(c1cccnc1)CO2 (stereo not drawn) | 16.4
52 | CC(=O)N1CCC(C(=O)NCc2cc[nH]n2)(c2ccccc2)CC1 | -11.9
53 | CCc1ccccc1Nc1noc2c1CN(C(=O)CCOC)CC2 | -5.71
54 | CCc1c(C)nc2cc(C3CCN(Cc4ccc(F)cc4)C3)nn2c1O (stereo not drawn) | 66.5
55 | CCc1cc(N2CCC(NCCc3ccc(C)o3)CC2)nc(C)n1 | 21.3
56 | COc1ccccc1N1CC(NC(=O)Cn2cc(C(C)C)nn2)CC1=O (stereo not drawn) | -14.2
57 | CC(Cn1cccn1)NC(=O)N1CCN(Cc2ccncc2)CC1 (stereo not drawn) | -4.94
58 | CCN(CC)Cc1cc(=O)n2c(n1)CN(S(=O)(=O)C1CC1)CCC2 | -3.26
59 | O=C(c1ccccn1)N1C[C@H]2CC[C@@H](C1)N(C(=O)CCN1CCCC1)C2 | 50.3
60 | Cc1nc(CN2CCC3(CCCN(C(=O)c4cnccn4)C3)C2)cs1 (stereo not drawn) | -2.46
61 | COc1ccc(Cl)cc1S(=O)(=O)N(C)CC(N)=O | 23.5
62 | O=C(NCc1ccccn1)[C@@H]1CCO[C@@H]2CCN(Cc3ccoc3)C[C@H]21 | 54.6
63 | COc1cc(CN2CCC(COCc3ccccc3)CC2)cc(OC)c1 | 33.7
64 | Cc1csc(Nc2cc(C3CN(C(C)C)C3)nc(C)n2)n1 | 37.8
65 | CCN1CCN(C(=O)c2ccc3c(c2)NC(=O)CN3)[C@H]2CS(=O)(=O)C[C@H]21 | 73
66 | COCCNC(=O)Cc1cnc(-n2cccc2)s1 | 41.1

Row | Compound | INHIBITION [%]
67 | CCC(=O)N1CCN(C(=O)Nc2cccc(F)c2)[C@H]2CS(=O)(=O)C[C@H]21 | 61.9
68 | Cc1ccc(N(C)S(=O)(=O)c2cc(C(=O)O)cs2)c(C)c1 | -42.1
69 | COc1cccc(CN2CCc3nc(C(=O)NCC(C)C)sc3CC2)c1 | 84.5
70 | O=C1COC2(CCN(Cc3ccco3)CC2)CN1CCn1cccn1 | 4.02
71 | O=C(NC1CCCC1)[C@H]1C[C@H]2OCC[C@H]2N(Cc2ccoc2)C1 | -1.55
72 | CCCS(=O)(=O)NCC(C)(O)c1ccsc1 (stereo not drawn) | 20.9
73 | CC(C)NC(=O)[C@]12COC[C@H]1CN(Cc1cnn(C)c1)C2 | -1.36
74 | COCC1CC2(CCN(C(N)=O)CC2)CN1Cc1csc(C)n1 (stereo not drawn) | 41
75 | Cc1cnc(N2CCC3(CCCN3C(=O)c3ccco3)CC2)nc1 | 60.5
76 | CCOc1cncc(N2CCCC2c2nnc3n2CCCCC3)n1 (stereo not drawn) | 24.2
77 | Cc1nnsc1C(=O)N1CCCCC1c1cc2nc(C)c(C)c(O)n2n1 (stereo not drawn) | 19.3
78 | CN(CCC#N)C(=O)Cn1cnc2c(Br)cccc2c1=O | 11.9
79 | CNC(=O)[C@@]12CCO[C@@H]1CCN(S(=O)(=O)c1ccccc1C)C2 | 6.6
80 | CC(C)OCCCNC(=O)C1CC(=O)N(c2n[nH]c3cccc(F)c23)C1 (stereo not drawn) | -10.9
81 | O=c1[nH]c2ncccc2n1C1CCCCC1 | 1.41
82 | CC(CO)CN(Cc1ccccc1)Cc1c[nH]cn1 (stereo not drawn) | 9.55
83 | Cc1ccccc1COCCOCn1c(C)cc(=O)[nH]c1=O | 51.3
84 | COC(CNC(=O)C1CC1)c1ccc(C)s1 (stereo not drawn) | 20.4
85 | Cc1cc(C2CCCN2Cc2ccc(S(=O)(=O)N(C)C)o2)on1 (stereo not drawn) | 5.9
86 | O=C(NCCNC(=O)c1scnc1Cl)c1ccccc1 | 30.3
87 | O=C(Nc1ccccn1)c1nc(N2CCCC2)ncc1Cl | -4.48
88 | CC(=O)N1Cc2ccccc2C[C@H]1C(=O)N(C)CCc1ccccn1 | 58.1

Row | Compound | INHIBITION [%]
89 | CNC(=O)[C@@]12CCO[C@@H]1CCN(S(=O)(=O)c1ccc(C)cc1)C2 | 21.8
90 | C1CCN(c2nc(N3CCOCC3)nc3[nH]nnc23)CC1 | 36.7
91 | Cn1nnc2c1C(COCC1CC1)CN(Cc1ccoc1)C2 (stereo not drawn) | 42.3
92 | CC(NC(=O)NCCCN1CCc2ccccc2C1)c1nncn1C (stereo not drawn) | -120
93 | CC(C)(CNC(=O)c1ccco1)CNC(=O)c1ccco1 | -18.9
94 | Cc1c(C(=O)O)cnn1-c1ccc(-c2nc(C(C)C)no2)cn1 | -44.7
95 | CSCc1noc(CNC2CCCC(C)(C)C2)n1 (stereo not drawn) | 16.9
96 | Cc1nccc(N2C[C@@H](CN3CCCC3)[C@@H](CO)C2)n1 | 13
97 | CC(C)NC(=O)c1cc2c(s1)CCN2C(=O)CN(C)C | 8.67
98 | OC1(CN2CCCCC2)CCN(c2cc(C(F)(F)F)ccn2)C1 (stereo not drawn) | 33.9
99 | O=C(Nc1cccnc1)C1Cc2nc(-c3ccsc3)sc2N1CC1CC1 (stereo not drawn) | 60.9
100 | C[C@@H]1CN(Cc2cc3ccccc3n2C)CC[C@]1(C)O | -13.6
101 | CC(CN1CCOCC1)NCC1CCN(c2cnn(C)c(=O)c2)CC1 (stereo not drawn) | 33.5
102 | Cc1ccc(CN2CCc3ncc(CNC(=O)C4CCC4)n3CC2)o1 | 45.1
103 | c1cc(CN2CCC3(CCOCC3COCC3CC3)CC2)ccn1 (stereo not drawn) | -20.8
104 | COCCC1(CNC(=O)Nc2ccc(-n3ccnn3)cc2)CCC1 | -12.2
105 | Cc1ccsc1C(=O)N1CC[C@H]2CO[C@H](CN(C)C)[C@H]2C1 | -47.5
106 | CS(=O)(=O)NC1CCN(C(=O)c2coc(CN3CCOCC3)c2)CC1 | 34.9
107 | O=C(O)c1ccc(COc2cccc(Cl)c2)s1 | 8.49
108 | CC(C)N1CCC2(CCCN(C(=O)c3cncn3C)C2)CC1 | 23.1
